# TDP1 cell noCPT: qHTS for Inhibitors of human tyrosyl-DNA phosphodiesterase 1 (TDP1): qHTS in cells in absence of CPT; DT40 Tdp1-/- hTDP1 cells, no CPT, ATP luminescence, 48 h; AID 686978, 2013; 15% of 420,000 active; Potency, µM (titrated, usually from 46.2 µM), for the others: top-dose activity change, negative = growth inhibition, actives largely listed as inhibitors; note: potency is the fitted concentration of half-maximal effect; % is set by controls: 0 for no effect and ±100 for the full control effect; nearly all actives have a fitted effect of over 55% in size
#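 Compound effects on proliferation are scored in DT40 Tdp1-/-;hTDP1 cells in the absence of CPT. ATP levels (CellTiter-Glo luminescence) are recorded after a ≥48 hr, 37 °C incubation.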
# TGFb SMAD3 inh: TGF-b pathway inhibition; 1.2% of 410,000 active; Potency, µM (series often up to 46.1 µM), for the others: top-dose activity, negative = inhibition, most hits filed as inhibitors; HepG2 CAGA-GFP TGF-b/SMAD3 reporter, GFP fluorescence, 18 h; TGF-beta stimulated, 500 pg/mL final; note: potency is the fitted concentration of half-maximal effect; % is set by controls: 0 for no effect and ±100 for the full control effect; nearly all actives have a fitted effect of over 65% in size
#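 Cell-based qHTS in HEPG2 carrying a CAGA-GFP Smad reporter; compounds added before 500 pg/mL final TGF-beta, 18 h incubation at 37 degrees C, GFP fluorescence quantified per cell by imaging cytometry.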
# IL1B secr inh: inflammasome signaling inhibition, IL-1 beta readout | activity change, % at 57.5 µM | AID 743279 | 4.7% of 360,000 active | THP-1 LPS/ATP IL-1B secretion, AlphaLISA, 16 h; hits give low values; in the data active = activity change below about -50%; inconclusive = mostly about -30% to -49%; note: % is set by controls: 0 for no effect and ±100 for the full control effect
#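 Secreted IL-1B measured by AlphaLISA bead assay after 16 h compound exposure of THP-1 cells; compounds (final up to 57.5 uM) added 1 h before LPS (250 ng/mL) and ATP (1.25 mM) stimulation; lower signal means less secretion.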
# DT40 TDP1 CPT: growth inhibition of DT40 Tdp1-/-;hTDP1 cells with camptothecin (screen for TDP1 inhibitors); chicken DT40 Tdp1-/-;hTDP1 cells + 20 nM CPT, ATP luminescence, 48 h; Potency, µM (titrated, usually from 46.2 µM), inactives show top-dose activity change, negative = growth inhibition, actives largely listed as inhibitors; 12% of 420,000 active; note: potency is the fitted concentration of half-maximal effect; % is set by controls: 0 for no effect and ±100 for the full control effect; nearly all actives have a fitted effect of over 55% in size
#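 Cell growth measured by CellTiter-Glo luminescence after a minimum 48 h, 37 C compound exposure with 20 nM CPT in Tdp1-knockout DT40 cells stably expressing hTDP1, seeded 400/well; qHTS titration format.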
# HepG2 tox: counter-screen for TGF-b inhibitors: cytotoxicity in HepG2 cells; HepG2 CAGA-GFP viability, ATP luminescence, 18 h; Potency, µM (highest dose often 46.1 µM), for inactives: top-dose activity change, negative = cytotoxicity, most hits filed as cytotoxic; 0.76% of 410,000 active; AID 588856; note: potency is the fitted concentration of half-maximal effect
#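 CellTiter-Glo luminescence gave cytotoxicity after 18 hours at 37 degrees C. The cells were HepG2 CAGA-GFP in 1% FBS DMEM, stimulated with 500 pg/mL TGF-beta after compound addition. %Activity was normalised to no-cell wells (complete cell-killing) and DMSO (no toxicity), and curves were fitted and classified.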
# TDP1 inh: blocks human tyrosyl-DNA phosphodiesterase 1; AID 485290; recombinant TDP1, AlphaScreen DNA substrate cleavage; 0.28% of 350,000 active; Q9NUW8; Potency, µM (titrated, usually from 130 µM), for the others: top-dose activity change, negative = inhibition, usual class: inhibitors; note: potency is the fitted concentration of half-maximal effect; % is set by controls: 0 for no effect and ±100 for the full control effect; nearly all actives have a fitted effect of over 40% in size
# Target sequence (Q9NUW8 whole entry, looked up): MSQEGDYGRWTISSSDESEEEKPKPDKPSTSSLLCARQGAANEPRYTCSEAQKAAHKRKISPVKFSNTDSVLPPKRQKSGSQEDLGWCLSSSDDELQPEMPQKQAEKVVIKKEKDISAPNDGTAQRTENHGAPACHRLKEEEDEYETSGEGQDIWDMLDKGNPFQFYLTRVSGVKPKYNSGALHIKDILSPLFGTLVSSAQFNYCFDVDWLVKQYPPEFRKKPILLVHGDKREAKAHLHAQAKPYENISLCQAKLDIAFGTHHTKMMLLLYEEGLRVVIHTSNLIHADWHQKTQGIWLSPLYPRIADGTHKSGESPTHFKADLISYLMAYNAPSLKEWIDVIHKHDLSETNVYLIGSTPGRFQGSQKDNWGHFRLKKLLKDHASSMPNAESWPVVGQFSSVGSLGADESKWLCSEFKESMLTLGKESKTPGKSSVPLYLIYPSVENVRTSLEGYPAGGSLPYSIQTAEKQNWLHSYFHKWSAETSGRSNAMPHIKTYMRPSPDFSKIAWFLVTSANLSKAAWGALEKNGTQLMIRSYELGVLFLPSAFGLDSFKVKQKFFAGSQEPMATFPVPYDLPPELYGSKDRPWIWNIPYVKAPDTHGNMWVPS
#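 Compounds were preincubated with Tdp1 (1 nM final) for 15 min at room temperature before substrate (15 nM final) started a 5 min reaction; beads (10 ug/ml final) were then added for 10 min before AlphaScreen detection.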
# Active calls of the source: *; ? = inconclusive; · = no result shown; [ ] = another dose, or the depositor's remark. Sampled rows, rich in hits. Any-hit rate of the full collection: about 18%. Unless noted, calls come from the whole dose curve; as a rule, active = well fitted curve in the direction sought with a large enough effect; inconclusive = small, poorly fitted or top-dose-only effect, or another doubt; inactive = no such curve, though single readings can be large; an effect the other way counts as inactive or inconclusive.
SMILES,TDP1 cell noCPT,TGFb SMAD3 inh,IL1B secr inh,DT40 TDP1 CPT,HepG2 tox,TDP1 inh
Cn1c(=O)c2c(-c3ccc(OC(F)F)cc3)cc(-c3ccccc3)nc2n(C)c1=O,-2%,-2%,15,7%,-18%,·
CC(=O)N1CCCc2ccc(NC(=O)c3ccc(OC(C)C)cc3)cc21,16µM*,5%,·,?,2%,-1%
CCSc1ccc([C@@H]2[C@@H]3C(=O)N(CC)C(=O)[C@@H]3[C@]3(C(=O)OC)CCCCN23)cc1,23µM*,-23%,13,16µM*,-23%,-2%
C[C@@H]1C(=O)O[C@H]2C[C@@]34[C@H]5C[C@@H](C(C)(C)C)[C@]36[C@H](OC(=O)[C@H]6O)O[C@]4(C(=O)O5)[C@]21O,·,·,·,·,·,2%
O=C(CSc1nc2cc([N+](=O)[O-])ccc2n1-c1ccccc1)NCc1ccc2c(c1)OCO2,23µM*,-24%,7,15µM*,-12%,-1%
CN(c1ccc(C(=O)N/N=C/c2cccc([N+](=O)[O-])c2)cc1)S(=O)(=O)c1ccccc1,?,12%,-10,8.2µM*,-6%,·
CC1(C)N=C(N)N=C(N)N1c1ccc(OCCCOc2ccccc2)c(Cl)c1,2.3µM*,-30%,?,1.8µM*,-49%,7%
CCOCCN1CCN(c2c(C)c(C)nc3cc(-c4cc(OC)cc(OC)c4)nn23)CC1,26µM*,-21%,?,?,-24%,4%
COc1ccc(-c2cc(C(F)(F)F)nc(S(=O)(=O)CCCC(=O)Nc3cccc(O)c3)n2)cc1OC,4.1µM*,3.5µM*,-146*,3.7µM*,5.6µM*,3%
COc1cccc(NC(=O)CN(C)C(=O)COc2ccccc2Cc2ccccc2)c1,29µM*,-20%,26,?,-14%,1%
CC(=O)N1CCC(C(=O)N2CCN(S(=O)(=O)c3cccs3)CC2)CC1,-15%,-5%,16,-19%,-21%,4%
C[N+](C)(CCCCCI)c1ccc(/C=C/c2nc3ccccc3s2)cc1,0.56µM*,8.9µM*,·,1µM*,-40%,·
Cc1ccc(C)c(N2CCN(C3=C(c4ccccc4)C(=O)c4ccccc43)CC2)c1,16µM*,-4%,·,7.3µM*,-9%,8%
COc1ccc(OC)c(N=Nc2c(O)c3ccccc3[nH]c2=O)c1,18µM*,-10%,11,15µM*,-14%,·
O=C(COC(=O)COc1cccc(C(F)(F)F)c1)NC1CCCC1,3%,-18%,-1,-1%,12%,0%
Cc1ccc(S(=O)(=O)N2CCCCC2)cc1C(=O)N1CCCC1,1%,-3%,-16,-2%,5%,1%
CCc1cccc(C)c1Nc1nn2c(=O)c3ccccc3nc2s1,23µM*,-1%,·,12µM*,-21%,·
CN(C)CCCN(C(=O)COc1ccccc1)c1nc2ccc(F)cc2s1,-29%,18%,-8,-10%,-2%,2%
O=S(=O)(NCCc1nnc2ccc(SCc3ccccc3Cl)nn12)c1ccccc1,23µM*,?,·,16µM*,-27%,8%
COc1cccc(C2c3c(ncn(-c4ccccc4Cl)c3=N)Oc3ccc4ccccc4c32)c1 (stereo not drawn),·,·,·,·,·,4%
COc1cccc(C(=O)Nc2ncc3c(n2)CC(C)(C)CC3=O)c1,16µM*,7%,-4,?,-14%,3%
CCOc1ccc2[nH]c(=O)c(CN(C(=O)N3CCOCC3)C3CC3)cc2c1,·,·,·,·,·,-3%
COCCn1c(C)cc(C(=O)COC(=O)Cc2n[nH]c(=O)c3ccccc23)c1C,21µM*,-2%,-11,?,-8%,9%
O=C(Nc1ccccc1O)c1ccccc1O,?,?,-9,?,-38%,2%
CSc1ccc(CN2CCC(C)(Oc3ccccc3)C2)cc1 (stereo not drawn),?,24%,-9,?,-24%,·
SMILES,TDP1 cell noCPT,TGFb SMAD3 inh,IL1B secr inh,DT40 TDP1 CPT,HepG2 tox,TDP1 inh
COC(=O)c1ccc(C23CC4(C2)[C@H](CN(Cc2ccc(C(F)(F)F)cc2)[C@@H]4c2ccccc2)C3c2ccc(C(F)(F)F)cc2)cc1 (stereo partly drawn),·,·,·,·,·,9%
Cc1ccc(-n2ncc3c(Nc4ccc(Oc5ccccc5)cc4)ncnc32)c(C)c1,23µM*,?,·,16µM*,-38%,0%
CC1=NNC(=O)/C1=C\c1cn(-c2ccccc2)nc1-c1cccs1,2.6µM*,5.6µM*,-96*,2.6µM*,7.9µM*,8%
COC(=O)C1=C(C)NC(C)=C(C(=O)OCCNCc2ccccc2)C1c1cccc([N+](=O)[O-])c1 (stereo not drawn),·,·,·,·,·,22%
CCOc1ccccc1N(C)C(=O)C1CCCN(c2ncnc3c2nc2n3CCCCC2)C1 (stereo not drawn),-11%,-13%,·,-30%,-40%,0%
O=C(Nc1ncc(Cc2cccc(Cl)c2)s1)C1=NCCN1,?,?,-4,16µM*,-25%,4%
COc1ccc2c(c1)CCc1cnc(-n3ncc(C(=O)N4CCN(CCO)CC4)c3C3CC3)nc1-2,-18%,·,·,6%,·,·
Cc1c(C(=O)N2CCC(C)CC2)c(S(=O)(=O)Nc2ccc(OC(F)(F)F)cc2)c(C)n1C,16µM*,-4%,·,?,-9%,4%
CCOC(=O)Cc1csc(NC(=O)c2cc(C)on2)n1,16%,7%,22,-3%,2%,·
Cc1ccc(Cl)cc1NC(=O)Cn1nc(-c2cccs2)ccc1=O,0%,9%,-10,-7%,-6%,-12%
COc1cc(NC(=O)Cc2ccc(S(=O)(=O)N3CCOCC3)s2)c(OC)cc1Cl,21µM*,-15%,12,?,-4%,-9%[0.505 µM]
O=S(=O)(c1ccc(-c2csc(=Nc3ccc(F)cc3)n2CCCCCCO)cc1)N1CCCC1,2.6µM*,?,·,2.9µM*,-12%,10%
CC(=O)Nc1ccc(NS(=O)(=O)c2cccc3nonc23)cc1,1%,-10%,18,-3%,12%,10%
CCOc1cc(CNCc2ccccc2)ccc1OCC(=O)NC1CCCCC1,16µM*,6%,-6,18µM*,7%,5%

# Compound activity deposited in PubChem by National Center for Advancing Translational Sciences (NCATS).
